Test results published in PubChem BioAssay AID1159580 (chemical genetic matrix, 2015).
The campaign covered roughly 5,500 compounds. About 2,000 (36%) were called active. Inconclusive results (about 18%) are left out. No stated cut-off is given here; in the data, active means normalized growth mostly below about 0.91 (no sharp cut-off); inconclusive means no clear call, values can overlap the other calls; inactive means mostly above about 0.92. This is one part of the list. Where a SMILES comes first, the peptide text is derived from it. Bridges are numbered along the chain shown (N, C = ends). [ ]: non-standard residue; d: D form. The star is where a group is joined. Octanoyl(6-Me) = CCC(C)CCCCC(=O)*; Dab = NCC[CH](N)C(=O)O

Experiment: chemical genetic growth profiling, strain panel (AID 1159580);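 further: tested at 20 µM; growth read once vehicle control cultures reached saturation at 30 °C; 1 = growth at the plate median or of vehicle wells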
Details: growth OD

Measured: normalized growth

CCC(C)CCCCC(=O)NC(CCN)C(=O)NC(C(=O)NC(CCN)C(=O)NC1CCNC(=O)C(C(C)O)NC(=O)C(CCN)NC(=O)C(CCN)NC(=O)C(CC(C)C)NC(=O)C(Cc2ccccc2)NC(=O)C(CCN)NC1=O)C(C)O (configuration not stated) ({Octanoyl(6-Me)}-[Dab]T[Dab][Dab][Dab]FL[Dab][Dab]T; lactam 4-C; configuration not given here)
inactive: S. cerevisiae deletion strains, locus YJR075W, strain HOC1, stronger effect = lower value 0.997 | S. cerevisiae deletion strains, locus YKL009W, strain mrt4, stronger effect = lower value 0.99 | S. cerevisiae deletion strains, locus YKL068W, stronger effect = lower value 1 | S. cerevisiae deletion strains, locus YKL085W, strain MDH1 (second series), stronger effect = lower value 0.998 | S. cerevisiae deletion strains, locus YKL085W, strain MDH1, stronger effect = lower value 0.998 | S. cerevisiae deletion strains, locus YKL160W, strain elf1, stronger effect = lower value 0.97 | S. cerevisiae deletion strains, locus YKL190W, strain CNB1, stronger effect = lower value 0.991 | S. cerevisiae deletion strains, locus YKR001C, strain vps1, stronger effect = lower value 0.987 | S. cerevisiae deletion strains, locus YKR026C, strain gcn3, stronger effect = lower value 1 | S. cerevisiae deletion strains, locus YKR091W, strain srl3, stronger effect = lower value 1.01 | S. cerevisiae deletion strains, locus YLL001W, strain dnm1, stronger effect = lower value 0.989 | S. cerevisiae deletion strains, locus YLL026W, stronger effect = lower value 1.02 | S. cerevisiae deletion strains, locus YLL041C, strain sdh2, stronger effect = lower value 0.995 | S. cerevisiae deletion strains, locus YLR027C, strain aat2, stronger effect = lower value 0.988 | S. cerevisiae deletion strains, locus YLR039C, strain RIC1, stronger effect = lower value 1.04 | S. cerevisiae deletion strains, locus YLR058C, strain SHM2, stronger effect = lower value 1 | S. cerevisiae deletion strains, locus YLR102C, strain apc9, stronger effect = lower value 1.01 | S. cerevisiae deletion strains, locus YLR113W, strain HOG1, stronger effect = lower value 0.986 | S. cerevisiae deletion strains, locus YLR221C, strain rsa3, stronger effect = lower value 0.988 | S. cerevisiae deletion strains, locus YLR258W, strain gsy2, stronger effect = lower value 0.978 | S. cerevisiae deletion strains, locus YLR262C, strain YPT6 (second series), stronger effect = lower value 1.04 | S. cerevisiae deletion strains, locus YLR262C, strain YPT6, stronger effect = lower value 1.05 | S. cerevisiae deletion strains, locus YLR268W, strain sec22, stronger effect = lower value 1.05 | S. cerevisiae deletion strains, locus YLR320W, strain mms22, stronger effect = lower value 0.957 | S. cerevisiae deletion strains, locus YLR330W, strain CHS5, stronger effect = lower value 1 | S. cerevisiae deletion strains, locus YLR342W, strain FKS1 (second series), stronger effect = lower value 0.95 | S. cerevisiae deletion strains, locus YLR342W, strain FKS1, stronger effect = lower value 0.995 | S. cerevisiae deletion strains, locus YLR357W, strain rsc2, stronger effect = lower value 0.968 | S. cerevisiae deletion strains, locus YLR370C, strain arc18, stronger effect = lower value 0.979 | S. cerevisiae deletion strains, locus YLR371W, strain rom2, stronger effect = lower value 1.01 | S. cerevisiae deletion strains, locus YLR384C, strain iki3, stronger effect = lower value 0.981 | S. cerevisiae deletion strains, locus YLR418C, strain cdc73, stronger effect = lower value 1.02 | S. cerevisiae deletion strains, locus YML016C, strain PPZ1, stronger effect = lower value 0.992 | S. cerevisiae deletion strains, locus YML032C, strain rad52, stronger effect = lower value 1.02 | S. cerevisiae deletion strains, locus YML120C, strain ndi1, stronger effect = lower value 0.985 | S. cerevisiae deletion strains, locus YML124C, strain tub3, stronger effect = lower value 1.01 | S. cerevisiae deletion strains, locus YMR058W, strain fet3, stronger effect = lower value 0.984 | S. cerevisiae deletion strains, locus YMR078C, strain ctf18, stronger effect = lower value 1.01 | S. cerevisiae deletion strains, locus YMR125W, strain sto1, stronger effect = lower value 0.993 | S. cerevisiae deletion strains, locus YMR129W, stronger effect = lower value 1 | S. cerevisiae deletion strains, locus YMR205C, strain PFK2, stronger effect = lower value 0.957 | S. cerevisiae deletion strains, locus YMR223W, strain ubp8, stronger effect = lower value 0.975 | S. cerevisiae deletion strains, locus YMR231W, strain pep5, stronger effect = lower value 1 | S. cerevisiae deletion strains, locus YMR263W, strain SAP30, stronger effect = lower value 1.02 | S. cerevisiae deletion strains, locus YMR307W, strain GAS1, stronger effect = lower value 0.984 | S. cerevisiae deletion strains, locus YNL067W, strain RPL9B, stronger effect = lower value 1.01 | S. cerevisiae deletion strains, locus YNL071W, strain lat1, stronger effect = lower value 1.02 | S. cerevisiae deletion strains, locus YNL128W, strain TEP1, stronger effect = lower value 0.982 | S. cerevisiae deletion strains, locus YNL153C, strain GIM3, stronger effect = lower value 1.02 | S. cerevisiae deletion strains, locus YNL183C, strain NPR1, stronger effect = lower value 0.944 | S. cerevisiae deletion strains, locus YNL209W, strain ssb2, stronger effect = lower value 1 | S. cerevisiae deletion strains, locus YNL233W, strain BNI4, stronger effect = lower value 0.992 | S. cerevisiae deletion strains, locus YNL248C, strain rpa49, stronger effect = lower value 0.989 | S. cerevisiae deletion strains, locus YNL250W, strain rad50, stronger effect = lower value 0.996 | S. cerevisiae deletion strains, locus YNL271C, strain bni1, stronger effect = lower value 1.01 | S. cerevisiae deletion strains, locus YNL298W, strain CLA4, stronger effect = lower value 0.997 | S. cerevisiae deletion strains, locus YNL307C, strain MCK1, stronger effect = lower value 1.01 | S. cerevisiae deletion strains, locus YNL322C, strain KRE1 (second series), stronger effect = lower value 0.976 | S. cerevisiae deletion strains, locus YNL322C, strain KRE1, stronger effect = lower value 0.991 | S. cerevisiae deletion strains, locus YNR049C, strain mso1, stronger effect = lower value 0.997 | S. cerevisiae deletion strains, locus YNR052C, strain pop2, stronger effect = lower value 0.979 | S. cerevisiae deletion strains, locus YOL006C, strain TOP1, stronger effect = lower value 0.992 | S. cerevisiae deletion strains, locus YOL012C, strain htz1 1.19 | S. cerevisiae deletion strains, locus YOL147C, strain pex11, stronger effect = lower value 1.01 | S. cerevisiae deletion strains, locus YOR001W, strain rrp6, stronger effect = lower value 0.97 | S. cerevisiae deletion strains, locus YOR061W, strain CKA2, stronger effect = lower value 0.991 | S. cerevisiae deletion strains, locus YOR069W, strain VPS5, stronger effect = lower value 1 | S. cerevisiae deletion strains, locus YOR070C, strain gyp1, stronger effect = lower value 0.995 | S. cerevisiae deletion strains, locus YOR080W, strain dia2, stronger effect = lower value 0.991 | S. cerevisiae deletion strains, locus YOR083W, strain WHI5, stronger effect = lower value 0.97 | S. cerevisiae deletion strains, locus YOR106W, strain vam3, stronger effect = lower value 0.987 | S. cerevisiae deletion strains, locus YOR136W, strain idh2, stronger effect = lower value 1 | S. cerevisiae deletion strains, locus YOR144C, strain elg1, stronger effect = lower value 1 | S. cerevisiae deletion strains, locus YOR184W, strain ser1, stronger effect = lower value 1.01 | S. cerevisiae deletion strains, locus YOR231W, strain MKK1, stronger effect = lower value 0.978 | S. cerevisiae deletion strains, locus YOR265W, strain rbl2, stronger effect = lower value 0.986 | S. cerevisiae deletion strains, locus YOR270C, strain vph1, stronger effect = lower value 0.963 | S. cerevisiae deletion strains, locus YOR290C, strain snf2, stronger effect = lower value 0.963 | S. cerevisiae deletion strains, locus YOR316C, strain cot1, stronger effect = lower value 1 | S. cerevisiae deletion strains, locus YPL051W, strain arl3, stronger effect = lower value 0.963 | S. cerevisiae deletion strains, locus YPL055C, strain LGE1, stronger effect = lower value 0.994 | S. cerevisiae deletion strains, locus YPL078C, strain atp4, stronger effect = lower value 0.972 | S. cerevisiae deletion strains, locus YPL106C, strain sse1, stronger effect = lower value 0.956 | S. cerevisiae deletion strains, locus YPL240C, strain hsp82, stronger effect = lower value 0.981 | S. cerevisiae deletion strains, locus YPL241C, strain CIN2, stronger effect = lower value 1 | S. cerevisiae deletion strains, locus YPL256C, strain CLN2, stronger effect = lower value 0.994 | S. cerevisiae deletion strains, locus YPR119W, strain clb2, stronger effect = lower value 0.999 | S. cerevisiae deletion strains, locus YPR141C, strain kar3, stronger effect = lower value 1.01 | S. cerevisiae deletion strains, locus YPR163C, strain tif3, stronger effect = lower value 1.02 | S. cerevisiae deletion strains, locus YPR167C, strain met16, stronger effect = lower value 1 | S. cerevisiae deletion strains, strain wtn01, stronger effect = lower value 1.01 | S. cerevisiae strains, strain wild type, stronger effect = lower value 0.99
